Experimental data published in PubChem BioAssay (NCATS).
Results filed as inconclusive are left out. A call without a number means that no potency is given here. Active and inactive are the calls of the source. Calls come from the whole dose curve; as a rule, active = well fitted curve in the direction sought with a large enough effect; inconclusive = small, poorly fitted or top-dose-only effect, or another doubt; inactive = no such curve, though single readings can be large; an effect the other way counts as inactive or inconclusive.

Key:
[1] = target: N-terminal Xaa-Pro-Lys N-methyltransferase 1 (Homo sapiens) (UniProt Q9BV86); experiment: qHTS Assay for Inhibitors of N-terminal methyltransferase 1 (NTMT1): LOPAC validation of the NTMT1 SAHH-coupled ThioGlo3 Assay (AID 1347143);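 note: SAH from peptide methylation measured as thiol fluorescence via SAHH coupling and ThioGlo3; nearly all actives have a fitted effect of over 70% in size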
Chain of N-terminal Xaa-Pro-Lys N-methyltransferase 1 (Homo sapiens) (Q9BV86 whole entry, looked up): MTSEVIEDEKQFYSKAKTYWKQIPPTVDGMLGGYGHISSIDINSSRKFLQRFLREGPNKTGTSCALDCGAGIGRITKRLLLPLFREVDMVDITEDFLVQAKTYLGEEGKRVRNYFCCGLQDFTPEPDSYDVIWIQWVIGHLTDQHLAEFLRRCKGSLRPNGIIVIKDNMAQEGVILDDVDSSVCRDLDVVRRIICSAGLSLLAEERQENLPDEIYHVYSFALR
In short: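 Recombinant human NTMT1 (125nM) was pre-incubated 1 min at room temperature with compounds over a concentration range, then a mix of 100uM SAM, 10uM SAHH and 15uM ThioGlo3 (concentrations in added reagent) was added. ThioGlo3 fluorescence (ex 340/em 450nm) after 30 min was normalized to the initial reading.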

[2] = system: Zika virus NS2B-NS3 protease (unlinked); experiment: Optimization of GU AMC qHTS for Zika virus inhibitors: Unlinked NS2B-NS3 protease assay (AID 1347151); note: nearly all actives have a fitted effect of over 80% in size
In short: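 Unlinked protease (25 nM final); buffer 10 mM Tris-HCl pH 8.0 + 0.01% Tween 20; AMC substrate; 15 min RT, dark; Δfluorescence normalized to no-inhibitor/no-enzyme controls; 4-parameter Hill fit.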

[3] = qHTS of pediatric cancer cell lines to identify multiple opportunities for drug repurposing: Confirmatory screen for U-2 OS cells (AID 1347122); settings: U-2 OS osteosarcoma cell viability; note: nearly all actives have a fitted effect of over 65% in size
In short: (§1)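 Viability after 48 h compound treatment at 37C, 500-1,000 cells/well, read as ATP luminescence with CellTiter-Glo. Primary screens used 11-point (MIPE, 0.78 nM-46 µM) or 8-point (NPC, 0.59 nM-46 µM) final concentrations; follow-up screens used 11-point dilutions.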

[4] = qHTS of pediatric cancer cell lines to identify multiple opportunities for drug repurposing: Confirmatory screen for Rh41 cells (AID 1347123); settings: Rh41 rhabdomyosarcoma cells, viability/cytotoxicity qHTS;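 note: 48 h compound exposure; nearly all actives have a fitted effect of over 60% in size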
In short: as §1

[5] = qHTS of pediatric cancer cell lines to identify multiple opportunities for drug repurposing: Confirmatory screen for RD cells (AID 1347124); settings: RD rhabdomyosarcoma cell viability;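 note: cells exposed to compound for 48 h before viability readout; nearly all actives have a fitted effect of over 65% in size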
In short: as §1

[6] = qHTS of pediatric cancer cell lines to identify multiple opportunities for drug repurposing: Confirmatory screen for Rh18 cells (AID 1347125); settings: Rh18 rhabdomyosarcoma cells, viability; note: nearly all actives have a fitted effect of over 55% in size
In short: as §1

[7] = qHTS of pediatric cancer cell lines to identify multiple opportunities for drug repurposing: Confirmatory screen for Rh30 cells (AID 1347126); settings: Rh30 rhabdomyosarcoma cell viability; note: nearly all actives have a fitted effect of over 55% in size
In short: as §1

[8] = qHTS of pediatric cancer cell lines to identify multiple opportunities for drug repurposing: Confirmatory screen for Saos-2 cells (AID 1347127); settings: Saos-2 osteosarcoma cell viability; note: nearly all actives have a fitted effect of over 60% in size
In short: as §1

[9] = qHTS of pediatric cancer cell lines to identify multiple opportunities for drug repurposing: Confirmatory screen for OHS-50 cells (AID 1347128); settings: OHS-50 osteosarcoma cells viability;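 note: compound exposure lasted 48 h at 37 degrees C; nearly all actives have a fitted effect of over 55% in size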
In short: as §1

[10] = qHTS of pediatric cancer cell lines to identify multiple opportunities for drug repurposing: Confirmatory screen for SK-N-SH cells (AID 1347129); settings: SK-N-SH neuroblastoma cell viability;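 note: cells exposed to compound for 48 h before viability read; nearly all actives have a fitted effect of over 60% in size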
In short: as §1

[11] = system: Zika virus NS2B-NS3 protease; experiment: Primary screen GU AMC qHTS for Zika virus inhibitors (AID 1347154); note: nearly all actives have a fitted effect of over 70% in size
In short: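 Unlinked Zika NS2B hydrophilic domain–NS3 protease complex at 25 nM in 10 mM Tris-HCl pH 8.0, 0.01% Tween 20, with an AMC peptide substrate. Fluorescence change (340/450 nm) over 15 min at room temperature, normalized to controls, fitted to 4-parameter Hill.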

Furin (Homo sapiens) = Furin (Homo sapiens) (UniProt P09958); experiment: Furin counterscreen qHTS for Zika virus inhibitors (AID 1347149); note: nearly all actives have a fitted effect of over 70% in size
Chain of Furin (Homo sapiens) (P09958 whole entry, looked up): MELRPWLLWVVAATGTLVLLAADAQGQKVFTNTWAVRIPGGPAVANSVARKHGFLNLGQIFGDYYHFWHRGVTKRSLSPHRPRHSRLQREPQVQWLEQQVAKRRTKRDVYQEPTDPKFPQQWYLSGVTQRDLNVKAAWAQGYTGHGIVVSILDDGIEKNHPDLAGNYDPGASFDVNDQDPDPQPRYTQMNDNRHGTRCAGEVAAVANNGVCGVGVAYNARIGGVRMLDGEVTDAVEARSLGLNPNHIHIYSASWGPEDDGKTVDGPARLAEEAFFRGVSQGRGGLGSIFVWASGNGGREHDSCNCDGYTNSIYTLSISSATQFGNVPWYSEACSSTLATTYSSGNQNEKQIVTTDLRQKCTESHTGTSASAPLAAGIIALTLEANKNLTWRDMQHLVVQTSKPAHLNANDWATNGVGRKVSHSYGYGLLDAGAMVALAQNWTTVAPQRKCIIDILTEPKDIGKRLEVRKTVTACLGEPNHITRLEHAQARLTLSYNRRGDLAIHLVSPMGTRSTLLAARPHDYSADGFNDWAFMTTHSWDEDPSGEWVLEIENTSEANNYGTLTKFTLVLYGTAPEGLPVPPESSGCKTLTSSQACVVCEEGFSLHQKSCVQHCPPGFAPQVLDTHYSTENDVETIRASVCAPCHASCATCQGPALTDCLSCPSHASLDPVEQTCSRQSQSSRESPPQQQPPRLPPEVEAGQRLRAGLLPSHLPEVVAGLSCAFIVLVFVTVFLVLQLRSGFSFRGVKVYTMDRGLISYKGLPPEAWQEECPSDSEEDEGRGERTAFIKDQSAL
In short: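 Fluorogenic cleavage of BOC-RVRR-AMC (2 microM final, Km ~15 µM) was monitored (ex 340, em 450 nm) at 37C after 15 min RT preincubation of 5 nM furin with compounds in HEPES pH 7.0 buffer with CaCl2 and Triton X-100. Percent inhibition was fitted to a 4-parameter Hill curve.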

[12] = system: Zika virus NS2B-NS3 protease (linked construct); experiment: Confirmatory screen NINDS AMC qHTS for Zika virus inhibitors (AID 1347152); note: nearly all actives have a fitted effect of over 70% in size
In short: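 Enzyme (1 nM, linked construct) was preincubated with compound for 15 minutes at room temperature in 10 mM Tris-HCl pH 8.0 with 0.01% Tween 20. Bz-Nle-Lys-Arg-Arg-AMC was then added to 10 microM, and AMC fluorescence was recorded immediately and after 15 minutes.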

[13] = system: Zika virus NS2B-NS3 protease (unlinked complex); experiment: Confirmatory screen GU AMC qHTS for Zika virus inhibitors (AID 1347153)
In short: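 Noncovalent NS2B hydrophilic domain/NS3 protease complex (25 nM) in 10 mM Tris-HCl pH 8.0, 0.01% Tween 20 was preincubated 15 min at room temperature with compounds. Then 10 µM AMC substrate (Km 18.3 µM) was added; fluorescence was read over 15 min and fitted to a 4-parameter Hill equation.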

[14] = Confirmatory screen NINDS Rhodamine qHTS for Zika virus inhibitors (AID 1347161); note: nearly all actives have a fitted effect of over 60% in size
In short: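 Kinetic fluorescence (Ex 480 nm, Em 540 nm) over 15 min with 1.5 microM Rhodamine110 peptide and 25 nM linked protease.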
Potency is the fitted concentration of half-maximal effect.

O=P(O)(O)C(Cl)(Cl)P(=O)(O)O
Potency [1]: inactive

NC(=O)c1cc(N2CC2)c([N+](=O)[O-])cc1[N+](=O)[O-]
Potency [1]: inactive | Potency [2]: inactive

C[C@]12Cc3cn4c(nc3C=C1CCC1C2CC[C@@]2(C)[C@H]1CC[C@@]2(O)C#N)nc1ccccc14 (some centres undefined)
Potency [1]: inactive

C[CH2][Hg][S]c1ccccc1C(=O)O
Potency [3]: 8.27 µM (active) | Potency [4]: 1.17 µM (active) | Potency [5]: 7.37 µM (active) | Potency [6]: 16.5 µM (active) | Potency [7]: 4.14 µM (active) | Potency [8]: 2.93 µM (active) | Potency [9]: 9.27 µM (active) | Potency [10]: 5.26 µM (active) | Potency [11]: inactive

NC(Cc1cc(O)c(O)cc1O)C(=O)O (centres undefined)
Potency [1]: 44.7 µM (active) | Potency [2]: 7.52 µM (active)

O=S1(=O)N(CCN2CC=C(c3c[nH]c4cc(F)ccc34)CC2)c2cccc3c2N1CCC3
Potency [1]: 50.1 µM (active) | Potency [2]: inactive

CC(C)(O)[C@@H]1[C@H]2OC(=O)[C@@H]1[C@]1(O)C[C@H]3O[C@]34C(=O)O[C@H]2[C@]14C (tested in a mixture with another compound)
Potency [1]: inactive

CCCC[N+]1(C)C2CC(OC(=O)[C@H](CO)c3ccccc3)CC1C1OC12 (some centres undefined)
Potency [1]: inactive | Potency [2]: inactive

CCn1cnc2c(Nc3cccc(Cl)c3)nc(N[C@@H]3CCCC[C@@H]3N)nc21
Potency [1]: 8.91 µM (active) | Potency [2]: inactive

NCCc1ccc(S(=O)(=O)F)cc1
Potency [1]: inactive | Potency [2]: inactive

CCNC(=O)[C@H]1O[C@@H](n2cnc3c(N)ncnc32)[C@H](O)C1O (some centres undefined)
Potency [1]: inactive

NNC(N)=O
Potency [1]: inactive | Potency [2]: inactive

C[N+]1(C)CCC(OC(=O)C(c2ccccc2)c2ccccc2)CC1
Potency [1]: 63.1 µM (active)

Nc1ncnc2c1ncn2[C@@H]1O[C@H](COP(=O)(O)CP(=O)(O)OP(=O)(O)O)C(O)[C@H]1O (some centres undefined)
Potency [1]: inactive

CC1OC1P(=O)(O)O (centres undefined)
Potency [1]: inactive

CN(N=O)c1ccc(O)c(O)c1
Potency [1]: 35.5 µM (active)

O=c1ccc2[nH]cc(C3=CCNCC3)c2[nH]1
Potency [1]: 56.2 µM (active) | Potency (Furin (Homo sapiens)): 24.1 µM (active) | Potency [2]: 37.7 µM (active) | Potency [12]: 24.1 µM (active) | Potency [13]: 24.1 µM (active) | Potency [11]: 26.7 µM (active) | Potency [14]: 44.1 µM (active)

O=C1/C(=C/c2ccccc2)C[C@@]2(O)[C@H]3Cc4ccc(O)c5c4[C@@]2(CCN3CC2CC2)[C@H]1O5
Potency [1]: 50.1 µM (active)

CC1(C(=O)O)C2CCC(O2)C1(C)C(=O)O (centres undefined)
Potency [1]: inactive | Potency [2]: inactive

CCN(CC)c1ncnc2c1ncn2[C@@H]1O[C@H](COP(=O)(O)OP(=O)(O)C(Br)(Br)P(=O)(O)O)[C@@H](O)[C@H]1O
Potency [1]: inactive

CC(C)CC(NP(=O)(O)O[C@@H]1O[C@@H](C)[C@H](O)[C@@H](O)[C@H]1O)C(=O)NC(Cc1c[nH]c2ccccc12)C(=O)O (some centres undefined)
Potency [1]: inactive

CCCCCCCCCCCCCC(=O)O[C@@H]1[C@@H](C)[C@@]2(O)[C@@H](C=C(CO)C[C@@]3(O)C(=O)C(C)=C[C@@H]23)C2C(C)(C)[C@@]21OC(C)=O (some centres undefined)
Potency [1]: inactive
